In all, about 1,100 sequences were measured (“thermal melting temperature (Tm) of peptide-HLA complex”: median about 58, lowest 2% from about 42 on). Many of the other results were omitted from the sample, so the lowest values are more common in it than they were.
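Also: lysates heated 10 min at 37–73 °C, complexes pulled down with pan-HLA I antibody, peptide signal by DIA-MS relative to 37 °C, Tm where half the complex is unfolded.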

The target in this experiment is HLA-A*02:01. The experiment can be described thus: thermal melting temperature (Tm) of peptide-HLA complex; higher = more thermostable pHLA complex. Conditions: C1R-A*02:01.
Take ILEEKGLSQV: the thermal melting temperature came to 59.1 °C.

On to FLMKNSDLYGA, for which the thermal melting temperature worked out at 58.4 °C.

In the case of FILANEHNV, the thermal melting temperature amounted to 40.8 °C.

For FILPHISTA, the thermal melting temperature amounted to 55.7 °C.

Turning to SLLENIAKA, the thermal melting temperature is 60.6 °C.

SLMDPNKFLLL returned a thermal melting temperature of 55.1 °C.

The sequence GLDPNKPPEL displayed a thermal melting temperature of 61 °C.

Consider SIHDVTFQV, for which the thermal melting temperature amounted to 57.4 °C.

In turn, ILLDNDHYA returned a thermal melting temperature of 50.4 °C.

Turning to VVWGTVIRV, the thermal melting temperature worked out at 58.5 °C.

Turning to LLRDGIELV, the thermal melting temperature amounted to 57.8 °C.

TLLGNIHAV registered a thermal melting temperature of 59.5 °C.

The sequence ALGPGVPHI registered a thermal melting temperature of 58 °C.

Take ILLEHGADPNL: the thermal melting temperature came to 51.4 °C.

Turning to HLFETISQA, the thermal melting temperature is 54.9 °C.

Sequence FLSDGTIISV came in with a thermal melting temperature of 57.5 °C.

In the case of RLYQGINQL, the thermal melting temperature came to 55.9 °C.

The sequence ALANGVSRI yielded a thermal melting temperature of 55.8 °C.

FVADGIFKA gave a thermal melting temperature of 41.1 °C.

FLPQGFPDSV displayed a thermal melting temperature of 45.8 °C.

As for TTLEQPPSV, the thermal melting temperature came out at 50.3 °C.

IIMLEALERV came in with a thermal melting temperature of 46.6 °C.

FLAELPGSLSL came in with a thermal melting temperature of 49.3 °C.

In turn, KVIDYVPGI had a thermal melting temperature of 58.8 °C.

Sequence AMNDILAQV returned a thermal melting temperature of 62.2 °C.

Turning to TLDEYTTRV, the thermal melting temperature is 52.2 °C.

Sequence VLHELTFQA registered a thermal melting temperature of 60.4 °C.

Sequence ALLDRIVSV yielded a thermal melting temperature of 64.2 °C.

In the case of QLLETLNQL, the thermal melting temperature amounted to 41.4 °C.

Take SLLPEGPPAI: the thermal melting temperature was 57.8 °C.

HLDEAIHVL had a thermal melting temperature of 51.9 °C.

For the sequence SLDPHAQVAV, the thermal melting temperature amounted to 48.9 °C.

For the sequence GLLQINDKIAL, the thermal melting temperature is 41.7 °C.

The sequence SLDAKEIYL had a thermal melting temperature of 50.5 °C.

In turn, YLHDQNPDAAL returned a thermal melting temperature of 59 °C.

With FMFDEKLVTV, the thermal melting temperature is 58.5 °C.

The sequence GLIDGRLTI displayed a thermal melting temperature of 54 °C.

SLLGGVLRV: the thermal melting temperature worked out at 55.7 °C.

On to GMDRYLIYV, for which the thermal melting temperature was determined as 60.9 °C.

MTDPIRILV returned a thermal melting temperature of 41.9 °C.

LLAEDDELHL: the thermal melting temperature was found to be 44.2 °C.

With VLGRVNLV, the thermal melting temperature came out at 45.9 °C.

Sequence KLMNVDPDSV displayed a thermal melting temperature of 53.8 °C.

FLEPVNPRL registered a thermal melting temperature of 55.3 °C.

With VLLGEVNIRL, the thermal melting temperature is 55.2 °C.

Consider ALLKDSIVQL, for which the thermal melting temperature was found to be 40.9 °C.

In turn, ALLDQLHTL yielded a thermal melting temperature of 62.5 °C.

NLFNRYPAL showed a thermal melting temperature of 58.4 °C.

The sequence FLPDPSALQNL had a thermal melting temperature of 55 °C.

KLDFANNVQL yielded a thermal melting temperature of 50.3 °C.

With ALFPGDVDRL, the thermal melting temperature is 54.3 °C.

In the case of LLAILPEAARA, the thermal melting temperature came to 60 °C.

For SLLQTLYKV, the thermal melting temperature was 63.6 °C.

For SLLNPPETLNL, the thermal melting temperature worked out at 54.9 °C.

In turn, FLDITNPKAV had a thermal melting temperature of 40.7 °C.

For ALLSGLREA, the thermal melting temperature was determined as 62.6 °C.

On to KIFEMGPVFTL, for which the thermal melting temperature was determined as 52.7 °C.

In turn, RLAEALPKQSV registered a thermal melting temperature of 41.8 °C.

The values above are taken from the supplement of paper PMC7726561.
